Reference: the OligoGym collection

Target: RAB28
Experiment: pooled miR-30 sensor sort-seq; sequence = guide strand
Conditions: shRNA

Row | Sequence | sensor-assay potency score (higher = more potent)
1 | TAGTTAAGGAGGTCTTCCCGGA | -0.69
2 | TTGAAGGGTAACATTCAAGTTT | -0.65
3 | TATTGTTCGCATATGCTCCAAA | -0.803
4 | TTTGATAATTTGTAATATCATA | -1.64
5 | TATTTATCCAACATTTTGCCTC | -0.421
6 | TTTGTTTGTACTGTTTCCCAAA | -0.914
7 | TAACAGTCCTTGACATAGGTTC | -0.143
8 | TTATTGTTCGCATATGCTCCAA | -0.667
9 | ATTTGTAATATCATATACCAAG | -1.51
10 | TTAACAGTCCTTGACATAGGTT | -0.695
11 | TTATCCAACATTTTGCCTCCTA | 0.54

Target: RAB3D
Experiment: as above
Conditions: shRNA

Row | Sequence | sensor-assay potency score (higher = more potent)
12 | TTGATGTTCTCCTTGGCACTGG | -0.145
13 | TTGGAATCCAGAAAGTTCGTGG | 0.567
14 | TTGAACATATAGTCGAAGTTCT | 0.33
15 | TATAGTCGAAGTTCTGATCTGC | 0.851
16 | TTGCTGCCTGAGCTGGAGCTGG | -1.52
17 | TTCACATTGATGTTCTCCTTGG | -0.53
18 | TTGACCTTGAAATCGATGCCCA | -0.115
19 | TTCTGATCTGCTGCATCCCGTG | -1.02
20 | TGAACCATCTTCCACCAGCTTG | -1.09
21 | TATCAGTAGCAGTTTGAACATA | -1.09
22 | TAAGCTAGAAGGCACCACGGAT | -0.984
23 | TAGCAGTTTGAACATATAGTCG | -0.969

Target: RAB3GAP2
Experiment: as above
Conditions: shRNA

Row | Sequence | sensor-assay potency score (higher = more potent)
24 | TAAAACACAATCTTGGAGCCAG | 0.291
25 | TTACAGGCAACACACCATCTTT | -1.36
26 | TTTATTCCACTGAACAACGTAC | -0.27
27 | TTATTTACTAGTTTAGCTGTTG | 0.0265
28 | TTAATTGACTGACAGACTCATA | -0.923
29 | TTGACTGACAGACTCATAGAGT | -0.525
30 | TTCAGTGTTTTGAAGGTCCTGG | -0.334
31 | TTCAAGTGTTCTATTGACCTAA | 0.6
32 | TATGAGACAATCCTCCAGCTGT | -0.612
33 | TTCTGTGGGATCTTTGACCTTT | 0.671
34 | TTTGCTGTGAAGCAGAGTCTGA | -0.886

Target: RABGEF1
Experiment: as above
Conditions: shRNA

Row | Sequence | sensor-assay potency score (higher = more potent)
35 | TTGGCTTCATTCATGATCCTTT | 0.202
36 | TTAGTTACATTCTAGATCCCAA | 0.187
37 | TTCTTCAATGCTTAGATCCCTT | -0.412
38 | TTATCTTCTCGACTCTTTCTGG | -0.279
39 | TTTCTTGCACAGGAGATCCGAT | -0.404
